Compounds with a hit are over-represented: about 2.5% of the library has one in this group of screens.
CHT allo act: allosterically activates the human high affinity choline transporter | Q9GZV3 | CHT-expressing cells, membrane potential dye, choline EC20; active compounds read high; LV-AA mutant CHT in HEK293 cells | B-score at 10 µM | actives 0.49% (n = 310,000) | AID 488977;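 active = initial fluorescence not abnormally high and integrated response B-score, plate-corrected, over 3 SD above library mean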
Target sequence (Q9GZV3 whole entry, looked up): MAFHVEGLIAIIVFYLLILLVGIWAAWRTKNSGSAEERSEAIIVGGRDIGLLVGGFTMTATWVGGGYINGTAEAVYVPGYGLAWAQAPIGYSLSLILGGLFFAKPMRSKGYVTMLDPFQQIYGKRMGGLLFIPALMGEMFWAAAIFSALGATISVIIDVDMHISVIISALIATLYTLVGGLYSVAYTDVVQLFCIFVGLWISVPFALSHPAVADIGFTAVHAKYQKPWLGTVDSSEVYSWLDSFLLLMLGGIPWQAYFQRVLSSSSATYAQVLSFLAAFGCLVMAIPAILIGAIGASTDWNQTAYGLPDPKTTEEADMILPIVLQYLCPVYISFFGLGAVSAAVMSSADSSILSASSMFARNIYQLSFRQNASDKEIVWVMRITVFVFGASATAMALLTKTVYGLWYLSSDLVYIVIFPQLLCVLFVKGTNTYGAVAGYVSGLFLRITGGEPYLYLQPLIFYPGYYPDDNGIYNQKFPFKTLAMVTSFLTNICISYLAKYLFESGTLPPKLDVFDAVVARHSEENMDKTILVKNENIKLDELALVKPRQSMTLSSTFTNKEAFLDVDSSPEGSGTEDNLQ
CHT inh: human CHT choline transport inhibition | actives 0.86% (n = 310,000) | B-score at 10 µM | CHT-expressing cells, membrane potential dye, choline response; active compounds read low;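 active = B-score over 3 SD under the library average, and starting fluorescence ratio not unusually high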;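 also: choline stimulus applied at its EC90 after an EC20 pre-addition; B-score computed on integrated fluorescence ratio after choline addition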
PKA-R2B act: activates the human PKA-R2B holoenzyme complex. P22694+P31323. PKA-R2B holoenzyme dissociation, Cy5-IP20 fluorescence polarization; R2B truncated from residue 108, S112A mutant; 0% DMSO only, 100% 113 µM cGMP. activation, % at 11.4 µM. actives 0.079% (n = 340,000). AID 504700;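 active = activation above a cutoff set at the mean over all compounds plus 3 SD, cut at about 18% in these data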;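 also: higher means more holoenzyme dissociation and a rise in polarization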
ANO1 block: mouse TMEM16A channel inhibition, primary screen. Q8BHY3. HEK293 TMEM16A/YFP iodide influx fluorescence, ionomycin. normalized B-score (activity score, 25-100; higher = stronger inhibition) at 10 µM. actives 1.2% (n = 310,000). AID 588511;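 active = ratio plate-corrected score three or more library SD toward inhibition, starting fluorescence score within five deviations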;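 also: score derived from kinetic fluorescence span divided by baseline fluorescence per well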
ANO1 activ: activators or potentiators of mouse TMEM16A chloride channel. B-score at 10 µM. Q8BHY3. AID 623877. actives 0.3% (n = 340,000). HEK293 TMEM16A/YFP-H148Q/I152L, iodide quench fluorescence; active compounds read low;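 active = fluorescence-ratio B-score plate-corrected deviation score at least 3 library SD below zero, with starting fluorescence score within 5 deviations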;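 also: channel opened by trigger with iodide after compound preincubation; score built on the fluorescence ratio of max minus min over baseline; more negative score means more quench and so TMEM16A activation or potentiation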
PKA-R1A act: PKA-R1A complex activation; P00514+P68181; PKA-R1A dissociation, Cy5-IP20 fluorescence polarization; scaled: DMSO 0%, 113 µM cGMP 100%; activation, % at 11.4 µM; actives 0.083% (n = 340,000);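 active = percent activation above the mean of all tested compounds plus 3 SD, cut at about 19% in these data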;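 also: higher means more PKAc released from R1A so a rise in polarization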
TMEM16A reconf: reconfirmed blocker of mouse TMEM16A calcium-activated chloride channel | shares compounds with ANO1 block | HEK293 TMEM16A/YFP-H148Q, iodide quench fluorescence; ionomycin added to raise cell calcium | inhibition, % at 10 µM | actives 39% (n = 2,300) | AID 652189;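 active = mean duplicate percent inhibition, scaled so buffer wells are 0 and the reference blocker 100, over three buffer SD above buffer mean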
HEK293 Ca mobil: alters calcium mobilization in TMEM16A HEK293 cells, counter-screen; shares compounds with ANO1 block; TMEM16A/YFP HEK293, Fluo4 calcium mobilization; calcium response (% of ionomycin), % at 10 µM; actives 2% (n = 2,300);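 active = duplicate-averaged calcium signal over 20% of the ionomycin maximum, relative to buffer baseline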;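 also: each well's signal is peak minus trough fluorescence divided by its pre-addition baseline; 0% = buffer wells and 100% = ionomycin wells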
Parental YFP cnt: parental YFP-HEK293 iodide quench counter-screen activity. ionomycin. shares compounds with ANO1 block. 2,300 tested, under 10 active. YFP ratio F(max-min)/F0 at 10 µM;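 active = yellow fluorescent protein signal ratio exceeding the buffer control mean by over 5 SD of those controls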;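 also: ratio is mean of duplicate wells from kinetic YFP trace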
ClC-1 rat inh: rat ClC-1 inhibition, TMEM16A specificity screen; shares compounds with ANO1 block; CHO ClC-1-YFP, iodide influx fluorescence quench; iodide control reads 0, buffer control 100; ratio percent, % at 10 µM; 2,300 tested, under 10 active; AID 652236;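 active = duplicate-mean ratio percent above the mean of iodide-only control wells, which defines zero, plus 5 of their SD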;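 also: higher percent means stronger block of ClC-1 iodide influx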
The depositor's hits bear a star; i = inactive; nt = no result shown.

SMILES	CHT allo act	CHT inh	PKA-R2B act	ANO1 block	ANO1 activ	PKA-R1A act	TMEM16A reconf	HEK293 Ca mobil	Parental YFP cnt	ClC-1 rat inh
Cc1cc(C)cc(NS(=O)(=O)CCCS(=O)(=O)Nc2cc(C)cc(C)c2)c1	nt	nt	-13	nt	i	-3	nt	nt	nt	nt
CC(=O)OC(C(=O)NC1CCCCC1)c1ccc(C)cc1 (configuration not stated)	i	i	2	i	i	-13	nt	nt	nt	nt
CCOc1ccc(-n2ccnc2SCC(=O)NCc2ccc3c(c2)OCO3)cc1	i	i	8	100*	i	-4	20%*	i	-1.2	-8
CNC[C@@H](CC1CCCCC1)NC[C@H](CC(C)C)NCCc1cccc(C(F)(F)F)c1	i	i	-15	25*	i	-5	i	i	-1.1	-1
Cc1nc(-c2ccc(Cl)cc2)sc1C1(C)CC(c2ccc(Cl)cc2)=NO1 (configuration not stated)	i	i	-12	25*	i	4	i	i	-0.93	0
Cc1ccc(NC(=O)c2ccc3c(c2)OCCO3)cc1S(=O)(=O)Nc1cccc(Cl)c1	i	i	-2	100*	i	-8	i	i	-1.3	-3
Cc1cc(C(=O)OC(C)C(=O)Nc2nc(-c3ccccc3)cs2)c(C)o1 (configuration not stated)	i	i	-6	25*	i	-9	i	i	-0.94	-12
Cc1ccc2[nH]c3c(c2c1)CN(C)CC3	i	i	-9	i	i	-3	nt	nt	nt	nt
Cc1nn(C)c(C)c1S(=O)(=O)N(CC(=O)NCCCN1CC(C)CC(C)C1)c1ccc(C(C)C)cc1 (configuration not stated)	i	i	-16	i	i	3	nt	nt	nt	nt
Cc1ccc(COc2ccccc2C(=S)N2CCCC2)cc1	i	i	-9	25*	i	2	i	i	-0.94	-6
CCN1C(Nc2ccccc2)=NC[C@@H]1CC(C)C	i	i	-11	i	i	-2	nt	nt	nt	nt
Cc1ccc(S(=O)(=O)/N=C2/NC(=O)/C(=C\c3ccccc3)S2)cc1	nt	nt	-2	nt	i	2	nt	nt	nt	nt
O=c1oc2ccccc2cc1-c1nc2c(s1)CCCC2	i	i	-3	25*	i	0	i	i	-1.3	-8
CC(=O)c1ccc(N2CCN(S(=O)(=O)c3ccc(-c4cnc(C5CC5)o4)cc3)CC2)cc1	i	i	-3	i	i	-11	nt	nt	nt	nt
Cc1noc(C)c1-c1nc(CSc2ccccc2)no1	i	i	-1	i	i	2	nt	nt	nt	nt
O=C(CCNS(=O)(=O)c1ccc(OC(F)(F)F)cc1)N1CCN(C/C=C/c2ccccc2)CC1	i	i	6	25*	i	-7	i	i	-1.1	-4
Cc1nc(-c2c(-c3ccc(O)cc3O)noc2C(F)(F)F)cs1	i	i	0	100*	i	0	i	i	-0.98	2
O=C(Nc1cccc(S(=O)(=O)Nc2ccccc2F)c1)c1ccc2ccccc2n1	i	i	1	100*	i	-2	i	i	-0.93	-5
Cc1oc(-c2ccc(Cl)cc2)nc1CN1CCCC(C(=O)N2CCN(C(=O)c3ccco3)CC2)C1 (configuration not stated)	i	i	10	25*	i	1	18%*	i	-0.98	-8
Cc1cc(C(=O)NCC(=O)OCC(=O)Nc2ccc(OC(F)F)cc2)ccc1[N+](=O)[O-]	i	i	-3	25*	i	1	i	i	-1.2	-2
CCOc1ccc(S(=O)(=O)Nc2ccccc2C(=O)N(C)C2CCN(C)CC2)cc1	nt	nt	3	nt	nt	7	nt	nt	nt	nt
Cc1nc2ccccc2n1Cc1ccc(Cl)cc1	i	i	-3	25*	i	-6	42%*	i	-1.1	-26
COc1ccc(N(C(=O)CS(=O)CC(=O)Nc2ccc(F)cc2)C(C(=O)NC2CCCCC2)c2cccs2)cc1 (configuration not stated)	i	i	0	i	i	7	nt	nt	nt	nt
CCc1cc2c(cc3c(=O)n(CC(=O)NCCCN4CCCCCC4)nc(CC)n32)s1	i	i	3	i	i	-1	nt	nt	nt	nt
CCOC(=O)Cc1csc(SCC(=O)Nc2cccc(Cl)c2)n1	i	i	0	100*	i	-9	26%*	i	-0.92	-17
SMILES	CHT allo act	CHT inh	PKA-R2B act	ANO1 block	ANO1 activ	PKA-R1A act	TMEM16A reconf	HEK293 Ca mobil	Parental YFP cnt	ClC-1 rat inh
O=S(=O)(c1ccc2c(c1)OCCO2)N1CCN(c2ncnc3sccc23)CC1	i	i	nt	25*	i	nt	17%*	i	-1.1	-19
O=C(c1ccco1)[C@@H]1[C@@H]2C(=O)N(c3ccc(F)cc3)C(=O)[C@@H]2[C@H]2C=Cc3ccccc3N21	i	i	-10	i	i	-8	nt	nt	nt	nt
CCN1CCN(CCCNC(=O)c2ccc3c(c2)NC(=O)c2ccccc2S3)CC1	i	i	-10	i	i	-3	nt	nt	nt	nt
Cc1ccc(CN(C(=O)C(F)(F)F)C(C(=O)NC2CCCCC2)c2ccco2)cc1 (configuration not stated)	i	i	-12	i	i	1	nt	nt	nt	nt
CCOc1ccc(N(Cc2nnc3n2CCCCC3)C(=O)Nc2cccc(C)c2)cc1	i	i	-6	i	i	-13	i	i	-0.96	-2
N#CC1(Cc2ccccc2Cl)c2ccccc2C=CN1C(=O)c1ccccc1 (configuration not stated)	i	i	-10	25*	i	-8	i	i	-1.2	-9
Cc1ccc(C(=O)OCC(=O)c2c[nH]c3ccccc23)cc1	i	i	3	i	i	-3	nt	nt	nt	nt
Clc1c(CSc2nc3ccccc3o2)nc2sccn12	i	i	-3	i	i	3	nt	nt	nt	nt
Cc1cc(C)cc(NC(=O)c2nnn(Cc3cc(C)ccc3C)c2N)c1	i	i	0	25*	-4.6*	-5	42%*	i	-1.1	-5
CCC(C)(C)n1nnnc1C(c1ccc(C)cc1)N1CCN(C(=O)c2ccco2)CC1 (configuration not stated)	i	i	-8	i	i	-5	nt	nt	nt	nt

High-throughput results as filed in PubChem.
